Bioassay records as filed in PubChem BioAssay.
Many of the other results were omitted from the sample, so hits are more common in it than they were.
IDE exosite inh – insulin-degrading enzyme (human) exo-site inhibition; AID 1259349; z-score at 20 µM; purified IDE, FL-6b probe fluorescence polarization; stronger effect = lower value; 17,000 tested, 6.3% active;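 active means z-score of -3 or lower, meaning strong loss of probe binding signal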;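 further: His-tagged human IDE residues 42-1019 made in E. coli with 30 nM FL-6b probe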
Target sequence (P14735 42-1019 limits assumed): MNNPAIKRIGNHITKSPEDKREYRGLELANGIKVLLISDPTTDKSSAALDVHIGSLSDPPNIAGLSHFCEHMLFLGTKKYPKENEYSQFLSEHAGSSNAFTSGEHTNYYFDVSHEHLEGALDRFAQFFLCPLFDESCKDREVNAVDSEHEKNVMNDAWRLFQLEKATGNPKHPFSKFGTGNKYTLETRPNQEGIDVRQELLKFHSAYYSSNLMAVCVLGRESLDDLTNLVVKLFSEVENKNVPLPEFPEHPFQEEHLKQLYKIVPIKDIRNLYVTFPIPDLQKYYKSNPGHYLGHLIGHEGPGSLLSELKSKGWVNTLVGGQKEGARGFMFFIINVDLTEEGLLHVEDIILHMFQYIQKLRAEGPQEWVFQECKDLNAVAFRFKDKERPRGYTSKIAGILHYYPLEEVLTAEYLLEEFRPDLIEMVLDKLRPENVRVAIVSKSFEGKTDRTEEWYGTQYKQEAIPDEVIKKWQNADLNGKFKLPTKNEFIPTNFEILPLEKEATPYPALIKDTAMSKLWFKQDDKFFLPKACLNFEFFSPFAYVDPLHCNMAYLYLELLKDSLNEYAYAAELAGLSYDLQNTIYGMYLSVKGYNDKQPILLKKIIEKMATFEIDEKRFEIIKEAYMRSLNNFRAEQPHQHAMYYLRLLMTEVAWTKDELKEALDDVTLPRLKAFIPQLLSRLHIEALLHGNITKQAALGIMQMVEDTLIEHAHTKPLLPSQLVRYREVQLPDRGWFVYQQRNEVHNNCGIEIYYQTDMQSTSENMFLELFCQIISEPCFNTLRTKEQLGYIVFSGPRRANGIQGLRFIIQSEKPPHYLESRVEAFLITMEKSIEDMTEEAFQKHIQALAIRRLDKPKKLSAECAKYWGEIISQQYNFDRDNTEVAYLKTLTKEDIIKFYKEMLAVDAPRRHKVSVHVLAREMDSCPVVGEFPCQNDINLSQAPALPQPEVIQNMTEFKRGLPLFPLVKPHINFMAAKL
Of the large screens only hits and unclear results are named; the others gave an inactive call; ! = repeats disagree.

Cn1cnc(S(=O)(=O)N2CCCCN3[C@H](CO)[C@H](c4ccc(-c5ccccc5F)cc4)[C@@H]3C2)c1	none
COc1cccc(C#Cc2ccc([C@H]3[C@H](CO)N4C(=O)CN(C(C)=O)C[C@@H]34)cc2)c1	IDE exosite inh -5.4
COc1ccccc1NC(=O)N1CCCCN2[C@H](CO)[C@H](c3ccc(-c4cccc(C)c4)cc3)[C@@H]2C1	none
CN(C)C(=O)c1ccc(-c2ccc([C@@H]3[C@@H](CO)N4CCCCN(C(=O)C5CC5)C[C@H]34)cc2)cc1	none
N#C[C@@H]1[C@H](c2ccc(C#Cc3ccccc3F)cc2)[C@H](CO)N1C(=O)c1cccnc1	none
CN(C)CC#Cc1ccc([C@H]2[C@@H](CO)N3CCCCN(S(=O)(=O)c4ccccc4F)C[C@@H]23)cc1	none
COc1cccc(S(=O)(=O)N2[C@@H]3CNC[C@H]2C3c2ccc(/C=C/c3ccccc3)cc2)c1 (some centres not stated)	none
CC(C)C#Cc1ccc([C@@H]2[C@@H](CO)N(C(=O)C3CC3)[C@H]2C#N)cc1	none
Cn1cnc(S(=O)(=O)N2CCCCN3[C@H](CO)[C@@H](c4ccc(-c5ccc(F)cc5)cc4)[C@H]3C2)c1	none
COc1cccc(C#Cc2ccc([C@H]3[C@H]4CN(C(=O)c5ccccc5)CC(=O)N4[C@H]3CO)cc2)c1	none
Cc1cccc(-c2ccc([C@@H]3[C@H]4CN(C(=O)NC(C)C)CCCCN4[C@H]3CO)cc2)c1	IDE exosite inh -12
O=C(Nc1ccc2c(c1)OCO2)N1[C@@H]2CNC[C@H]1C2c1ccc(/C=C/c2ccccc2)cc1 (some centres not stated)	none
CC(C)NC(=O)Nc1ccc2c(c1)C(=O)N([C@@H](C)CO)C[C@H](C)[C@@H](CN(C)C(=O)C1CCCCC1)OCCCC[C@H](C)O2	none
N#Cc1cccc(-c2ccc([C@@H]3[C@@H](CO)N4CCCCN(C(=O)Nc5cccc(F)c5)C[C@@H]34)cc2)c1	none
Cc1ccc(-c2ccc([C@H]3[C@@H](CO)N4C(=O)CN(C(=O)Cc5ccccn5)C[C@@H]34)cc2)cc1	none
O=C(Nc1cccc(F)c1)N1CC(=O)N2[C@@H](CO)[C@@H](c3ccc(-c4ccccc4F)cc3)[C@@H]2C1	none
O=C(c1ccncc1)N1CC(=O)N2[C@H](CO)[C@@H](c3ccc(-c4cccnc4)cc3)[C@@H]2C1	none
CCCC#Cc1ccc([C@@H]2[C@H](CO)N3C(=O)CN(C(=O)c4cccnc4)C[C@@H]23)cc1	none
Cc1cccc(-c2ccc([C@H]3[C@@H](CO)N4C(=O)CN(C(=O)Cc5ccccn5)C[C@@H]34)cc2)c1	IDE exosite inh -10.6
CCc1csc(N2[C@@H](C#N)[C@@H](c3ccccc3-c3cccc(F)c3)[C@@H]2CO)n1	none
O=S(=O)(c1ccccc1)N1CC2(C1)[C@H](c1ccccc1)[C@@H](CO)N2CC1CCOCC1	none
C/C=C/c1ccc(C2[C@@H]3CN(S(=O)(=O)c4ccccc4)C[C@H]2N3)cc1 (some centres not stated)	none
COCC(=O)N1[C@@H](C#N)[C@H](c2ccc(C#Cc3ccccc3F)cc2)[C@@H]1CO	IDE exosite inh -4.3
CN(C)CC#Cc1ccc([C@@H]2[C@@H](CO)N3CCCCN(C(=O)C4CCC4)C[C@H]23)cc1	none
O=C(c1ccccn1)N1CC2(C1)[C@H](c1ccccc1)[C@@H](CO)N2Cc1ccc(F)cc1	none
CC(C)C#Cc1ccc([C@@H]2[C@H](CO)N3CCCCN(C(=O)NC(C)C)C[C@@H]23)cc1	none
COCC(=O)N1CCCCN2[C@H](C1)[C@H](c1ccc(-c3cccc(C)c3)cc1)[C@@H]2CO	IDE exosite inh -3
CCC(=O)N1CCCCN2[C@H](CO)[C@@H](c3ccc(C#Cc4ccccc4)cc3)[C@H]2C1	IDE exosite inh -3.9
O=C(C[C@H]1CC[C@H]2[C@@H](COC[C@@H](O)CN2S(=O)(=O)c2ccccc2F)O1)N1CCC(Cc2ccccc2)CC1	none
O=C(C1CCC1)N1CC(=O)N2[C@H](CO)[C@@H](c3ccc(-c4ccccc4F)cc3)[C@@H]2C1	IDE exosite inh -9.06
CCC(=O)N1CC(=O)N2[C@@H](CO)[C@@H](c3ccc(C#Cc4cccc(F)c4)cc3)[C@@H]2C1	IDE exosite inh -4.1
CCCNC(=O)N1[C@H](C#N)[C@@H](c2ccccc2-c2ccc(C)cc2)[C@@H]1CO	none
Cc1noc(C)c1S(=O)(=O)Nc1ccc2c(c1)C(=O)N([C@@H](C)CO)C[C@@H](C)[C@H](CN(C)C(=O)Nc1cccc3ccccc13)OCCCC[C@@H](C)O2	none
O=C(Cc1ccccc1)N1CC(=O)N2[C@H](C1)[C@@H](c1ccc(C3=CCCC3)cc1)[C@@H]2CO	none
CC(C)C#Cc1ccc([C@H]2[C@@H](CO)N3C(=O)CN(C(=O)NC4CCCC4)C[C@@H]23)cc1	none
O=C(c1ccc2c(c1)OCO2)N1CC(=O)N2[C@H](CO)[C@@H](c3ccc(C#Cc4ccccc4)cc3)[C@@H]2C1	none
O=C(c1ccc(F)cc1)N1CCCCN2[C@H](CO)[C@H](c3ccc(C#CC4(O)CCCC4)cc3)[C@H]2C1	IDE exosite inh -3.21
O=C(Nc1ccc(F)cc1)N1CC(=O)N2[C@H](CO)[C@@H](c3ccc(-c4ccc(F)cc4)cc3)[C@H]2C1	none
COc1cccc(C#Cc2ccc([C@H]3[C@@H](CO)N4C(=O)CN(C(=O)c5ccncc5)C[C@H]34)cc2)c1	IDE exosite inh -8.4
O=C(c1cccnc1)N1CC(=O)N2[C@H](CO)[C@H](c3ccc(/C=C/c4ccccc4)cc3)[C@@H]2C1	IDE exosite inh -10
COc1cccc(C#Cc2ccc([C@@H]3[C@@H](CO)N4C(=O)CN(C(=O)c5ccccc5)C[C@@H]34)cc2)c1	none
C[C@H]1CN([C@@H](C)CO)C(=O)c2ccccc2-c2ccccc2CO[C@H]1CN(C)C(=O)[C@@H]1CCCN1C	none
O=C(Nc1ccccc1)N1CC(=O)N2[C@@H](CO)[C@H](c3ccc(-c4ccc(F)cc4)cc3)[C@@H]2C1	none
O=C(CN1CCOCC1)N1CCCCN2[C@H](CO)[C@H](c3ccc(/C=C/c4ccccc4)cc3)[C@@H]2C1	IDE exosite inh -9.3
COc1cccc(-c2ccc(C3[C@@H]4CN(S(=O)(=O)c5ccccc5C)C[C@H]3N4)cc2)c1 (some centres not stated)	none
COc1cccc(NC(=O)N2CC(=O)N3[C@@H](CO)[C@@H](c4ccc(Br)cc4)[C@@H]3C2)c1	none
CCC(=O)N1CCCCN2[C@@H](CO)[C@H](c3ccc(-c4ccc(F)cc4)cc3)[C@@H]2C1	none
CCC(=O)N1CCCCN2[C@H](CO)[C@H](c3ccc(C#Cc4ccccc4F)cc3)[C@H]2C1	none
COc1ccc(-c2ccc3n(c2=O)C[C@@H]2[C@@H](CO)[C@H](C(=O)NCC4CC4)N(C(=O)NC(C)C)[C@H]32)cc1	none
C[C@@H]1CCCCO[C@H](CN(C)Cc2ccc(C(=O)O)cc2)[C@@H](C)CN([C@@H](C)CO)C(=O)c2cc(N(C)C)ccc2O1	none
COc1ccc2c3c(n(C)c2c1)[C@@H](CO)N(Cc1ccccc1OC)CC31CN(C)C1	none
COc1ccc(C#Cc2ccc([C@H]3[C@H](CO)N4CCCCN(C(=O)Nc5ccccc5F)C[C@@H]34)cc2)cc1	none
O=C(c1ccc2c(c1)OCO2)N1CC(=O)N2[C@H](CO)[C@H](c3ccc(C#Cc4ccccc4)cc3)[C@H]2C1	none
COc1ccc(-c2ccc(C3[C@@H]4CN(Cc5ccccn5)C[C@H]3N4)cc2)cc1 (some centres not stated)	none
O=C(c1ccccc1)N1CC(=O)N2[C@H](CO)[C@@H](c3ccc(/C=C/c4ccccc4)cc3)[C@@H]2C1	none
CCC(=O)N1CC(=O)N2[C@H](CO)[C@@H](c3ccc(-c4ccccc4F)cc3)[C@H]2C1	none
COc1ccc2c3c(n(C)c2c1)[C@H](CO)N(Cc1cccc(F)c1)CC31CCN(C(=O)Cc2ccccc2)CC1	IDE exosite inh -3.7
